# Results from PubChem BioAssay (NCI).
# The panel holds about 83,000 compounds, 20% with a hit somewhere; the sample as a whole holds those more often.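 Plates (96-well) were seeded with cells, treated with compound at one concentration, and incubated for 48 hours before percent growth was determined.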 Values without a mark were called inactive. The source made the active and inactive calls. How the source made its calls: active means growth percent below 10; inactive means the rest.
# Tested on: HL-60(TB) leukemia
# Assay: NCI-60 one-dose screen, 48 h (100 = growth as untreated, 0 = no growth, -100 = all killed)
# Conditions: 10 µM unless noted
row,SMILES,growth
1,COC1=C[C@]23CCC(=O)N2CCc2cc4c(cc2[C@@H]3[C@@H]1OC(=O)CCCC(C)C)OCO4,7.81% (active)
2,COc1ccc(N(C)c2cc(C#N)nc3ccccc23)cc1N,-10% (active)
3,Oc1ccc(Cl)c(Nc2nc(SCCN3CCOCC3)nc3c2cnn3CC(Cl)c2ccc(Br)cc2)c1 (stereo unspecified),-36.2% (active)
4,Fc1cccc(CNc2nc(SCCN3CCOCC3)nc3c2cnn3CC(Cl)c2ccc(Br)cc2)c1 (stereo unspecified),-23.6% (active)
5,NC(=S)Nc1cccc(NC(N)=S)c1,99.1%
6,C=C1CCC2C3(C)COC(c4ccccc4)OC3CCC2(C)C1CC(Sc1ccccc1)C1=CCOC1=O (stereo unspecified),-33% (active)
